Experimental findings from the supplement of paper PMC7858590 are described below.

The subject of the first test is human monocyte-derived macrophages (polarized). Nature of the test: cell shape (eccentricity) Z-score vs DMSO control; higher = more elongated, M2-like morphology. The note with it: 5 µM; 24 h; macrophage state: M1-polarized (IFNg + TNFa), cytokines present during treatment. Here is the method:
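Primary-screen hits were rescreened on polarized hMDMs with the differentiating cytokines (IL-4 + IL-13 or IFNg + TNFa) kept in the medium during treatment with compound at 5 uM for 24 h. The eccentricity Z-score vs DMSO wells is averaged over experiments.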
Take `CC[C@@H]1/C=C/C=C/C[C@H](C)[C@H](O)[C@](C)(O)C(=O)[C@H](C)[C@@H](O)[C@H](C)C(=O)[C@H](C)[C@@H](O)[C@H](C)/C=C/C(=O)O[C@H]2[C@@H](C)[C@@H](CC1)O[C@@]1(CC[C@@H](C)[C@@H](C[C@H](C)O)O1)[C@@H]2C`: the “cell shape (Z-score)” value is -9.34.

For `O=C(O)c1nn(Cc2ccc(Cl)cc2Cl)c2ccccc12`, the “cell shape (Z-score)” value was 4.43.

Consider `C=C(C)[C@@H]1[C@H]2OC(=O)[C@@H]1[C@]1(O)C[C@H]3O[C@]34C(=O)O[C@H]2[C@]14C`, for which the “cell shape (Z-score)” value amounted to 0.251.

Take `Clc1ccc(C(OCCN2CCCCC2)c2ccccc2)cc1` (stereo not given): the “cell shape (Z-score)” value is -5.91.

Regarding `O=C1/C(=C/c2ccccc2)C[C@@]2(O)[C@H]3Cc4ccc(O)c5c4[C@@]2(CCN3CC2CC2)[C@H]1O5`, the “cell shape (Z-score)” value is -6.15.

As for `COc1cc2c(c(OC)c1OC)-c1ccc(OC)c(=O)cc1[C@@H](NC(C)=O)CC2`, the “cell shape (Z-score)” value was 3.12.

Regarding `CCCN(CCC)C1CCc2cccc(O)c2C1` (stereo not given), the “cell shape (Z-score)” value is -3.43.

On to `CC(C)[C@]12O[C@H]1[C@@H]1O[C@]13[C@]1(O[C@H]1C[C@H]1C4=C(CC[C@@]13C)C(=O)OC4)[C@@H]2O`, for which the “cell shape (Z-score)” value was determined as 5.54.

For the molecule `COc1cc([C@@H]2c3cc4c(cc3[C@@H](O)[C@H]3COC(=O)[C@H]23)OCO4)cc(OC)c1O`, the “cell shape (Z-score)” value is 3.2.

In the case of `C[C@]12CC[C@@H](O)C[C@@H]1CC[C@@H]1[C@@H]2CC[C@]2(C)[C@@H](C(=O)CO)CC[C@@H]12`, the “cell shape (Z-score)” value was found to be 3.05.

Turning to `CN(C)C(=S)SSC(=S)N(C)C`, the “cell shape (Z-score)” value was -4.6.

For the molecule `CCC(=O)CCCCC[C@@H]1NC(=O)[C@H]2CCCCN2C(=O)[C@H]([C@@H](C)CC)NC(=O)[C@H](Cc2cn(OC)c3ccccc23)NC1=O`, the “cell shape (Z-score)” value is 4.88.

As to `CCCCCCCCCCCCCC(=O)O[C@@H]1[C@@H](C)[C@@]2(O)[C@@H](C=C(CO)C[C@]3(O)C(=O)C(C)=C[C@@H]23)[C@@H]2C(C)(C)[C@]12OC(C)=O`, the “cell shape (Z-score)” value was -6.25.

Regarding `CCOC(=O)c1ncn2c1C1CCCN1C(=O)c1cc(OC)ccc1-2` (stereo not given), the “cell shape (Z-score)” value came out at 1.88.

For `C[C@]12CCC(=O)C=C1CC[C@@H]1C2CC[C@]2(C)C(=O)CCC12` (stereo not given in full), the “cell shape (Z-score)” value is -0.101.

Regarding `Cc1sc2c(c1C)C(c1ccc(Cl)cc1)=N[C@@H](CC(=O)OC(C)(C)C)c1nnc(C)n1-2`, the “cell shape (Z-score)” value is -7.72.

Regarding `O=C1NC(=O)c2c1c1c3ccccc3[nH]c1c1[nH]c3ccccc3c21`, the “cell shape (Z-score)” value amounted to 7.76.

As to `COc1cc([C@@H]2c3cc4c(cc3[C@H](OC(C)=O)[C@H]3COC(=O)[C@H]23)OCO4)cc(OC)c1OC`, the “cell shape (Z-score)” value is 7.24.

In the case of `CN1[C@@H]2CC[C@H]1C[C@@H](OC(c1ccccc1)c1ccccc1N)C2` (stereo not given in full), the “cell shape (Z-score)” value is -3.5.

Turning to `COc1cc([C@@H]2c3cc4c(c(O)c3C[C@H]3COC(=O)[C@@H]32)OCO4)cc(OC)c1OC`, the “cell shape (Z-score)” value worked out at 3.15.

Take `c1cc2c(c(N3CCNCC3)c1)OCCO2`: the “cell shape (Z-score)” value is -7.3.

As for `CCN1C[C@]2(COC)CC[C@H](OC)[C@]34C1[C@H]([C@H](OC)[C@H]23)[C@@]1(OC(C)=O)C[C@H](OC)[C@]2(O)C[C@@H]4[C@@H]1[C@H]2OC(=O)c1ccc(OC)cc1`, the “cell shape (Z-score)” value is -6.97.

Consider `CCNC(=O)C[C@@H]1N=C(c2ccc(Cl)cc2)c2cc(OC)ccc2-n2c(C)nnc21`, for which the “cell shape (Z-score)” value was -4.48.

The same test, now with this note: 5 µM; 24 h; macrophage state: M2-polarized (IL-4 + IL-13), cytokines present during treatment.
As to `CC1=CC(=O)c2c(O)cccc2C1=O`, the “cell shape (Z-score)” value is 3.72.

Take `O=c1[nH]c2ccccc2n1C1CCN(CCCC(c2ccc(F)cc2)c2ccc(F)cc2)CC1`: the “cell shape (Z-score)” value was -5.52.

With `Cc1c(C(=O)c2cccc3ccccc23)c2cccc3c2n1[C@H](CN1CCOCC1)CO3`, the “cell shape (Z-score)” value was -6.47.

Take `Fc1ccc(C(OCCN2CCN(C/C=C/c3ccccc3)CC2)c2ccc(F)cc2)cc1`: the “cell shape (Z-score)” value was -8.38.

For `C=C1[C@@H](C)[C@H]2[C@H](Cc3ccccc3)NC(=O)[C@]23OC(=O)/C=C/[C@H](O)CCC[C@@H](C)C/C=C/[C@H]3[C@@H]1O`, the “cell shape (Z-score)” value was -29.4.

In the case of `CC(=O)O[C@@H]1CC2C(C)(C)C(=O)C=C[C@]2(C)C2CC[C@]3(C)C(=CC(=O)O[C@H]3c3ccoc3)[C@@]21C` (stereo not given in full), the “cell shape (Z-score)” value was -9.39.

In the case of `c1ccc2c(c1)[I+]c1ccccc1-2`, the “cell shape (Z-score)” value is -19.

With `C(=C\c1ccccc1)/CN1CCN(CCOC(c2ccccc2)c2ccccc2)CC1`, the “cell shape (Z-score)” value is 3.27.

Consider `CCCC[C@@H](C)[C@@H](OC(=O)C[C@@H](CC(=O)O)C(=O)O)[C@H](C[C@@H](C)C[C@H](O)CCCC[C@@H](O)C[C@H](O)[C@H](C)N)OC(=O)C[C@@H](CC(=O)O)C(=O)O`, for which the “cell shape (Z-score)” value worked out at 2.12.

With `COc1ccc2c(c1)[nH]c1c(C)nccc12`, the “cell shape (Z-score)” value was -11.

On to `C[C@@]12C(=O)OC(=O)[C@]1(C)[C@H]1CC[C@@H]2O1`, for which the “cell shape (Z-score)” value was -39.6.

Regarding `COc1cc(Br)c(OC)c2c1C(CN)C2` (stereo not given), the “cell shape (Z-score)” value came to 7.42.

`CC(=O)O[C@H]1C(=O)[C@@]2(C)[C@H]([C@H](OC(=O)c3ccccc3)[C@]3(O)C[C@H](O)C(C)=C1C3(C)C)[C@]1(OC(C)=O)CO[C@@H]1C[C@@H]2O`: the “cell shape (Z-score)” value is -9.61.

Turning to `CCN1C[C@]2(C)CC[C@H](O)[C@@]34C2[C@H](OC)C([C@@H]13)[C@@]1(O)C[C@H](OC)[C@H]2C[C@@H]4[C@@H]1[C@H]2O`, the “cell shape (Z-score)” value was -1.79.

Turning to `C[C@H]1O[C@@H](O[C@H]2CC[C@]3(CO)C4CC[C@]5(C)[C@@H](C6=CC(=O)OC6)CC[C@]5(O)[C@@H]4CC[C@H]3C2)[C@H](O)[C@H](O)[C@@H]1O[C@@H]1O[C@H](CO)[C@@H](O)[C@H](O)[C@H]1O` (stereo not given in full), the “cell shape (Z-score)” value was -17.5.

Regarding `CC(C)=CCC[C@]1(C)C=Cc2c(O)c3c(c(CC=C(C)C)c2O1)O[C@]12C(=C[C@@H]4C[C@H]1C(C)(C)O[C@@]2(C/C=C(/C)C(=O)O)C4=O)C3=O`, the “cell shape (Z-score)” value was -10.

Take `CN1C(=O)COc2c(C(=O)NC3CN4CCC3CC4)cc(Cl)cc21` (stereo not given): the “cell shape (Z-score)” value is -3.99.
